# Laboratory results reported in PubChem BioAssay AID2284381 (EPA ToxCast).
# Results filed as inconclusive are left out. Calls of active or inactive are those of the source. The calls were made as follows: active = hit-call score of the fitted dose curve at least 0.9, where 1 is the maximum; inconclusive = response in the unintended direction; inactive = score below 0.9.
# System: Japanese medaka Retinoid X Receptor beta (RXRb), gene 100125505
# Assay: ATG_jmRXRb_EcoTox2: Attagene TRANS-FACTORIAL EcoTox-2 HepG2 Assay for Japanese medaka Retinoid X Receptor beta (RXRb)
# Method: ATG_EcoTox2 is a cell-based, multiplexed assay created by modifying the existing Attagene TRANS-FACTORIAL system to include a panel of nuclear receptors from some or all the following species: human (Homo sapiens), african clawed frog (Xenopus laevis), rainbow trout (Oncorhynchus mykiss), japanese medaka (Oryzias latipes), and zebrafish (Danio rerio). The ECOTOX2-FACTORIAL format uses HepG2, a human liver cell line, with measurements taken at 24 hours after chemical dosing in a 24-well plate. ATG_jmRXRb_EcoTox2 is one of 29 assay components calculated in the ATG_EcoTox2 assay. It is designed to make measurements of mRNA induction, a form of inducible reporter, as detected with fluorescence intensity signals by Reverse transcription polymerase chain reaction (RT-PCR) and Capillary electrophoresis technology.The assay endpoint ATG_jmRXRb_EcoTox2 was analyzed in the positive analysis fitting direction relative to DMSO as the negative control and baseline of activity. Using a type of inducible reporter, measures of mRNA for gain-of-signal activity can be used to understand the reporter gene at the transcription factor-level as they relate to the gene RXRb. Furthermore, this assay endpoint can be referred to as a primary readout, because this assay has produced multiple assay endpoints where this one serves a reporter gene function. […]
# Human liver HepG2 cells are transiently transfected with multiple reporter transcription units (MRTUs) in 6-well plates using FuGene 6 reagent (Roche; 3 ml FuGene/1 mg DNA). […] A major difference between the CIS and TRANS system is that in CIS activities of endogenous TFs are measured, whereas the TRANS assay evaluates changes in activities of exogenous, chimeric NR-Gal4 proteins. […] The fragments were purified using Qiaquick PCR columns (Qiagen), analyzed on an ABI 3130xL genetic analyzer (Applied Biosystems) with peak positions identified by using a set of X-rhodamine (ROX)-labeled MapMarker1000 molecular weight standards (BioVentures). […]
row,Structure (SMILES),AC50
1,O=C(O)C(F)(F)C(F)(F)C(F)(F)C(F)(F)C(F)(F)C(F)(F)C(F)(F)F,31.4 µM (active)
2,CCCCOCN(C(=O)CCl)c1c(CC)cccc1CC,50 µM (active)
3,[Cl][Sn]([c]1ccccc1)([c]1ccccc1)[c]1ccccc1,0.171 µM (active)
